Assay outcomes: PubChem, National Center for Advancing Translational Sciences (NCATS)
RORg inh: qHTS for inhibitors of ROR gamma transcriptional activity; Nuclear receptor ROR-gamma (Mus musculus), P51450; Drosophila S2 Gal4-RORgamma UAS-luciferase reporter, 20 h; Potency, µM (doses to about 53.6 µM), for inactives: at the highest dose activity change, negative = inhibition, usual class: inhibitors; 310,000 tested, 5.4% active; AID 2551, 2010; note: % is set by controls: 0 for no effect and ±100 for the full control effect; nearly all actives have a fitted effect of over 60% in size
Target sequence (P51450 whole entry, looked up, the tested form may be a part): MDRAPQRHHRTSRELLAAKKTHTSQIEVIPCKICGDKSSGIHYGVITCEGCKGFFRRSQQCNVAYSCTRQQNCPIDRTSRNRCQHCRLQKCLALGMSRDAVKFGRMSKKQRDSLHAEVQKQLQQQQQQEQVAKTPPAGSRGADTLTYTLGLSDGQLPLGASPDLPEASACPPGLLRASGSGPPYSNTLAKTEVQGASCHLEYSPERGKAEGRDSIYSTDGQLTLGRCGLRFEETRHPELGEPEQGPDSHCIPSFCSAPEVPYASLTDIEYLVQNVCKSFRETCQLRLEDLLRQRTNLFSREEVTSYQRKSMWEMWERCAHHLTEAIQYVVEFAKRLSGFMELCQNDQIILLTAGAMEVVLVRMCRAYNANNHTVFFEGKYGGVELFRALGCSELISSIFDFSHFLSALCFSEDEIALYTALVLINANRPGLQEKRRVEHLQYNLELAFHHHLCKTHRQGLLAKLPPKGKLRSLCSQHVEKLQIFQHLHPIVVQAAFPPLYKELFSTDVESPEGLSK
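Using a luciferase readout, inhibitors were identified by reduced reporter activity in Drosophila cells coexpressing a copper-inducible Gal4–ROR gamma fusion and UAS-driven Photinus luciferase, incubated 20 hr after 700 uM copper sulfate.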
ATXN viability: Viability Counterscreen for Primary qHTS for Inhibitors of ATXN expression; S2 cells (HEK-293 line with an ATXN2-luciferase reporter) viability, CellTiter-Fluor protease fluorescence, 24 h; 400,000 tested, 0.49% active; Potency, µM (doses to about 56.7 µM), most hits filed as cytotoxic; note: nearly all actives have a fitted effect of over 40% in size
ATXN2 expr inh: Primary qHTS for Inhibitors of ATXN expression; Potency, µM (series often up to 57 µM), for inactives: top-dose activity change, negative = inhibition, usual class: inhibitors; 360,000 tested, 0.72% active; AID 1745845, 2022; HEK-293 ATXN2-luciferase reporter, luminescence, 24 h; note: % is set by controls: 0 for no effect and ±100 for the full control effect; nearly all actives have a fitted effect of over 55% in size
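qHTS (up to 57 uM final) was run with 24 h compound exposure of reporter cells at 37 °C. Each well was multiplexed: SteadyGlo luminescence measured ATXN2-luciferase expression after a fluorogenic Gly-Phe-AFC viability readout (25 uM final).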
Gal4-VP16 FLuc: VP16 counterscreen qHTS for inhibitors of ROR gamma transcriptional activity; Drosophila S2 Gal4-VP16 UAS-luciferase, luminescence, 20 h; Potency, µM (top dose mostly 53.6 µM), without a hit: at the top dose activity, negative = inhibition, usual class: inhibitors; 310,000 tested, 3.5% active; AID 2546, 2010;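 note: Gal4-VP16 expression switched on by copper sulfate through the metallothionein promoter; % is set by controls: 0 for no effect and ±100 for the full control effect; nearly all actives have a fitted effect of over 50% in size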
TGFb inhibitor: qHTS for Inhibitors of TGF-b | HepG2 CAGA-GFP TGF-b/SMAD3 reporter, GFP fluorescence, 18 h; TGF-beta stimulated, 500 pg/mL final | 410,000 tested, 1.2% active | Potency, µM (top dose mostly 46.1 µM), inactives show at the highest dose activity, negative = inhibition, actives largely listed as inhibitors | AID 588855, 2011; note: % is set by controls: 0 for no effect and ±100 for the full control effect; nearly all actives have a fitted effect of over 65% in size
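HEPG2 CAGA-GFP, 1000 cells/well; 2 h settle, 37 C; cpd via pin tool; TGF-b 500 pg/mL final; 18 h, 37 C; GFP imaging ex488/em500-530; %Activity normalised to -TGF-b and +DMSO controls; CRC fit, curve class.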
HepG2 tox: qHTS for Inhibitors of TGF-b: Cytotox Counterscreen; Potency, µM (titrated, usually from 46.1 µM), for the others: at the highest dose activity change, negative = cytotoxicity, actives largely listed as cytotoxic; 410,000 tested, 0.76% active; HepG2 CAGA-GFP viability, ATP luminescence, 18 h
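HepG2 CAGA-GFP cells (1000/well, DMEM with 1% FBS) received compound, then TGF-beta at 500 pg/mL final, and were incubated 18 hours at 37 degrees C. Viability was read by CellTiter-Glo luminescence. Media-only wells were set as complete cell-killing and DMSO as no toxicity.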
* hit, by the source's call; i = inactive; ? = inconclusive; / = no result shown; ! = a repeat was not active; [ ] = dose if it differs, or a comment. Sampled rows, rich in hits. Any-hit rate of the full collection: about 6.3%. Calls come from the whole dose curve; as a rule, active = well fitted curve in the direction sought with a large enough effect; inconclusive = small, poorly fitted or top-dose-only effect, or another doubt; inactive = no such curve, though single readings can be large; an effect the other way counts as inactive or inconclusive. Potency is the fitted concentration of half-maximal effect.

SMILES	RORg inh	ATXN viability	ATXN2 expr inh	Gal4-VP16 FLuc	TGFb inhibitor	HepG2 tox
N=C(N)c1ccc(OCCCOc2ccc(C(=N)N)cc2)cc1	/	i	-5%	/	/	/
Cc1cccc(-c2noc(CSc3ccccc3)n2)c1	6%	i	63%	10%	6%	-17%
Cc1cc(C)nc(Nc2cccc(C(F)(F)F)c2)n1	10%	i	/	5%	?	-35%
Cc1cccc(N2CCN(C(=O)CCCn3c(=S)[nH]c4cc5c(cc4c3=O)OCO5)CC2)c1C	3.2µM*	i	-9%	4.5µM*	-16%	-2%
C[C@]12C[C@H](O)CC(CO)(CO)C1[C@H](O)C[C@@]13CC4[C@@H](CC12)[C@@]4(C)C3 (stereo partly drawn)	-14%	/	/	-4%	/	/
Cc1c(NC(=O)CSc2nnc(C(C)N(C)C)n2-c2ccccc2)c(=O)n(-c2ccccc2)n1C (stereo not drawn)	/	i	5%	/	?	-27%
COc1ccccc1N1CCN(S(=O)(=O)c2ccc([N+](=O)[O-])cc2)CC1	/	i	/	/	9%	-78%
O=C(NC(=S)Nc1ccc(NC(=O)c2cccs2)cc1)c1cc2ccccc2o1	7.1µM*	i	-37%	7.9µM*	-5%	-15%
C/C(=N\NC(=S)NC1CCCCC1)c1cccs1	?	i	43%	0.79µM*	-25%	8%
COc1ccc(-c2nc(N/N=C(\C)c3ccc(O)cc3)c3ccccc3n2)cc1	-29%	?	?	-9%	14µM*	-94%
Cc1nc2ccccc2n1Cc1n[nH]c(=S)n1-c1ccc(Cl)cc1	?	i	5%	-20%	-2%	-4%
COc1ccc(-c2cc(=O)c3c(O)cc(O)cc3o2)cc1	?	i	116%	-1%	10µM*	-57%
Cc1cc(C(=O)COC(=O)c2ccccc2Br)c(C)n1CC1CCCO1 (stereo not drawn)	14µM*	i	-24%	8.9µM*	-8%	-10%
COc1ccc([C@]23Cc4cc(OC)c(OC)cc4C(O2)c2c(cc(-c4ccccc4)oc2=O)O3)cc1	24%[10 µM]	/	/	2%[10 µM]	/	/
COc1ccc(C(=O)CC(=O)C(=O)Nc2ccc(OC)c(Cl)c2)cc1	-7%	i	-11%	9%	6%	-25%
N#CC1=C(S)N(c2ccccc2)C(c2ccc(-c3cccc(Cl)c3)o2)NC1=O (stereo not drawn)	13µM*	i	/	?	?	-31%
CC(=O)c1cccc(NC(=S)NC(=O)c2cccc(C)c2)c1	7.9µM*	i	73%	?	-7%	-5%
CCc1ccc(CNC(=O)c2sc3nc[nH]c(=O)c3c2C)cc1	/	/	/	/	5%	-30%
CN(C)CC[C@H](CSc1ccccc1)Nc1ccc(S(=O)(=O)NC(=O)c2ccc(N3CCN(Cc4ccccc4-c4ccc(Cl)cc4)CC3)cc2)cc1[N+](=O)[O-]	/	/	-15%	/	/	/
Cn1c(=O)c2c(nc(NCCc3ccccc3)n2Cc2ccc(Cl)c(Cl)c2)n(C)c1=O	/	i	1%	/	-19%	-18%
O=C1NC(=S)N/C1=C/c1cccnc1	13µM*	i	44%	-13%	-5%	-1%
Cc1ccc(-n2c(=O)[nH]c3sc4c(c3c2=O)CCCC4)cc1	/	i	2%	/	-1%	-58%
CC(CCN1CCOCC1)c1ccccc1 (stereo not drawn)	15%	i	3%	1%	-10%	-13%
Cc1ccnc(Nc2nc(-c3ccc(O)cc3)cs2)c1	3.2µM*	i	47%	4µM*	-25%	-30%
Cc1cc(C(=O)COC(=O)c2ccccc2NCCO)c(C)n1CC1CCCO1 (stereo not drawn)	0.79µM*	i	6%	1.6µM*	-22%	-18%
SMILES	RORg inh	ATXN viability	ATXN2 expr inh	Gal4-VP16 FLuc	TGFb inhibitor	HepG2 tox
COc1ccc(/C=N/Nc2nc(C(=O)O)cs2)cc1	3.5µM*	i	7%	5µM*	-1%	0%
COC(=O)c1cc(CNC(=O)c2cccc(N(C)C)c2)cc(NC(=O)c2ccccc2Cl)c1	/	i	/	/	/	/
Cc1cc(C)c2c(CC(=O)Nc3ccccc3C(F)(F)F)coc2c1	/	i	1%	/	1%	-2%
Cc1ccc(S(=O)(=O)N2CC3(O)CN(C(=O)OC(C)C)N(C(=O)OC(C)C)CC3(OC(=O)NCc3ccccc3F)C2)cc1 (stereo not drawn)	/	22µM*	0%	/	?	-31%
Cc1[nH]nc(C(F)(F)F)c1N=NN1CCOCC1	/	?	?	/	0%	-38%
COc1ccc(OC)c(Nc2c3c(nc4ccccc24)CCC3)c1	3%	?	0%	-7%	11µM*!	-14%
O=C(O)c1ccc(N=Nc2c(O)ccc3ncccc23)cc1	1.1µM*	i	/	3.2µM*	-1%	-6%
COc1cc(OC)c(/C=C/c2cc(/C=C/c3c(OC)cc(OC)cc3OC)[n+](C)c3ccccc23)c(OC)c1	/	/	/	/	?	-45%
Cc1c(Cl)cn2c(=O)cc(CN(C)Cc3nc4ccccc4c(=O)[nH]3)nc2c1Cl	18µM*	/	/	-11%	/	/
Cc1ccc(C(=O)Nc2nnc(SCC(=O)N3CCCc4ccccc43)s2)cc1	0.5µM*	i	?	1.3µM*	-11%	-12%
Cc1ccc(NC(=S)Nc2ccc3cn[nH]c3c2)cc1C	13µM*	i	22%	5µM*	-14%	-3%
CCCNC(=O)C1(C)CCCN(C(=O)/C=C/c2ccccc2)C1 (stereo not drawn)	/	i	-5%	/	-2%	-17%
O=C(NCc1ccco1)c1cc(-c2cccc(Cl)c2)on1	?	i	37%	-19%	-1%	-37%
Cc1cc(/C=N/NC(=O)C(O)(c2ccccc2)c2ccccc2)c(C)n1-c1ccc(C(=O)O)cc1	11µM*	i	-9%[11.3 µM]	?	-1%	8%
Cc1ccc(-c2n[nH]c(=S)n2/N=C/c2ccncc2)cc1	11µM*	i	17%	?	7%	-2%
